Screening data as filed in PubChem.
PNC assembly inh – perinucleolar compartment assembly inhibition; PC3M PTB-GFP, PNC prevalence imaging, 16 h; hits give low values; activity change (PNC), negative = inhibition, % at 10 µM; 3.1% of 140,000 active; AID 2417;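 active = readout at or below -70, meaning at least 70% loss of cells showing the perinucleolar compartment, a nuclear body marking cancer cells; inconclusive = readout between -30 and a set limit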;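 also: plate controls were DMSO wells for no effect and camptothecin positive control wells for full effect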
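Compounds are pinned in duplicate onto adhered PC3M cells stably expressing GFP-tagged PTB and incubated 16 h at 37 C. Cells are then fixed, nuclei stained with Hoechst, and PNC-positive cells counted.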
ALDH1A1 block – ALDH1A1 (human) enzyme inhibition; P00352; Purified ALDH1A1, NADH fluorescence, propionaldehyde substrate; Potency, µM (highest dose often 75.3 µM), inactives show at the highest dose activity, negative = inhibition, most hits filed as inhibitors; 7.3% of 220,000 active; active = well fitted inhibition curve with a large enough effect, not every such curve was filed as active; inconclusive = small, poorly fitted or top-dose-only effect, or another doubt; inactive = no such curve, though single readings can be large or run the other way;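 also: potency is read from the fitted curve at half-maximal effect; plate controls were no enzyme wells and a reference inhibitor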
GLA spleen mod – alpha-galactosidase A (human) modulation. human spleen homogenate, 4MU-alpha-Gal fluorescence, 40 min. 0.008% of 240,000 active. AID 2107. P06280. Potency, µM (titrated, usually from 80 µM), for inactives: at the highest dose activity change, negative = inhibition, actives largely listed as inhibitors;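 also: potency is read from the fitted curve at half-maximal effect; 0% = enzyme with vehicle and -100% = no enzyme basal signal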
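Human spleen homogenate (1 ug) was the enzyme source, with 4-methylumbelliferyl-alpha-D-galactopyranoside (1 mM final) in pH 5.0 citrate buffer with 0.01% Tween-20. Compounds were titrated; after 40 min at 37C, NaOH/glycine stop, 4-MU fluorescence read; AC50 from Hill fits.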
GLA inh pH 4.5 – inhibitors of human alpha-galactosidase A at pH 4.5; activity change, negative = inhibition, % at 105 µM; purified enzyme, 4-MU-alpha-Gal fluorescence, pH 4.5; AID 1467; 230,000 tested, under 10 active;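 also: 0% = full activity with enzyme and -100% = basal without enzyme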
Target sequence (P06280 whole entry, looked up): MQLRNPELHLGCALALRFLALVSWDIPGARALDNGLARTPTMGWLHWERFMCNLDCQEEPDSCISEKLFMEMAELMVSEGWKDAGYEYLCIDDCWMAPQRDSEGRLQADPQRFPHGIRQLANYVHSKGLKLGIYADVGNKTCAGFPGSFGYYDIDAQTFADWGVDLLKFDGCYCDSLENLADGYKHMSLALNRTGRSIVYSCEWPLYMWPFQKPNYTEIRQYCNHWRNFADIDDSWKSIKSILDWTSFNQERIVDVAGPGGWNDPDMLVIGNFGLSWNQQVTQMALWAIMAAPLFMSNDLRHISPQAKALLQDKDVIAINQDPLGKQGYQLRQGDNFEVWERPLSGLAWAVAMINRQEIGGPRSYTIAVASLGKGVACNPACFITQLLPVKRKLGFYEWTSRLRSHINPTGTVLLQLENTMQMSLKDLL
HPGD inh – blocks human HPGD enzyme activity; purified HPGD, NADH fluorescence kinetic, PGE2 substrate; Potency, µM, for inactives: at the highest dose activity change, negative = inhibition, actives largely listed as inhibitors; 4.3% of 150,000 active; P15428; AID 894; active = well fitted inhibition curve with a large enough effect, not every such curve was filed as active; inconclusive = small, poorly fitted or top-dose-only effect, or another doubt; inactive = no such curve, though single readings can be large or run the other way; also: potency is read from the fitted curve at half-maximal effect
Target sequence (P15428 whole entry, looked up): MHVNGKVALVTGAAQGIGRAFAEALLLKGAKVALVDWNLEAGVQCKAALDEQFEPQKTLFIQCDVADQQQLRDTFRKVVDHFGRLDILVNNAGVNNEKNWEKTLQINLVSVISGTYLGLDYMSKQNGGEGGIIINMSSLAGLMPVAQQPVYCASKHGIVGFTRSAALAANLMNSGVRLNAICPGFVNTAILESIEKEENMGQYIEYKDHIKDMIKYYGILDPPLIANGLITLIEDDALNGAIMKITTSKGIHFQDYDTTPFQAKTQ
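20 nM HPGD preincubated 15 min at room temperature with compound in 50 mM Tris-HCl pH 8, 0.01% Tween 20. Started with 1 mM NAD+ and 30 uM prostaglandin E2; NADH fluorescence (360/450 nm) read 5 times over 30-s intervals, last minus first.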
12-hLO inh – blocks human 12-lipoxygenase activity | Potency, µM (titrated, usually from 57.1 µM), inactives show at the top dose activity change, negative = inhibition, usual class: inhibitors | 0.12% of 150,000 active | AID 1452 | purified 12-hLO, xylenol orange hydroperoxide absorbance; also: potency is read from the fitted curve at half-maximal effect; nearly all actives have a fitted effect of over 55% in size
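Lipoxygenase turnover measured by absorbance at 573 and 405 nm after Fe-XO development. Human 12hLO 150 nM, arachidonate 40 uM, pH 7.0 Hepes buffer with detergent; 15 min compound preincubation, 30 min reaction.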
The depositor's hits bear a star; [ ] = remark or other dose. The list is not random: actives were taken first. Their share in the collection is about 10%. Unless noted, calls follow the shape of the dose curve; as a rule, active = well fitted curve in the direction sought with a large enough effect; inconclusive = small, poorly fitted or top-dose-only effect, or another doubt; inactive = no such curve, though single readings can be large; an effect the other way counts as inactive or inconclusive. Unless noted, % is scaled to controls: 0 for no effect and ±100 for the full control effect.

`CCN(CC)S(=O)(=O)c1cc(NS(=O)(=O)c2c(Cl)cccc2Cl)ccc1C` gave PNC assembly inh 5.1, ALDH1A1 block inconclusive, GLA spleen mod 0.3%, GLA inh pH 4.5 -9.3, HPGD inh 7.8% and 12-hLO inh 1.3%.
`NNC(=O)c1cc(-c2ccc(O)cc2)nc2ccc(Br)cc12` gave ALDH1A1 block 14.1µM*, GLA spleen mod 5.5% and GLA inh pH 4.5 -7.1.
Screening CCOc1cc(CO)cc(Br)c1OCC(N)=O returned ALDH1A1 block 4.5%, GLA spleen mod 2.0% and GLA inh pH 4.5 7.1.
`COCCSc1ccccc1C(=O)N1CCN(c2ccccc2)CC1` gave ALDH1A1 block 6.7%, GLA spleen mod 2.0% and GLA inh pH 4.5 -18.8.
Screening O=C(NCc1ccccc1C(F)(F)F)C1CC(c2ccccc2[N+](=O)[O-])=NO1 (centres undefined) returned PNC assembly inh -14.8, ALDH1A1 block -4.1%, GLA spleen mod -2.5%, GLA inh pH 4.5 -8.3, HPGD inh -12.1% and 12-hLO inh 1.4%.
CCOC(=O)N1CCC(NC(=O)C(Cc2ccccc2)NC(=O)C2CCCCC2)CC1 (centres undefined) was read as PNC assembly inh inconclusive, ALDH1A1 block -8.5%, GLA spleen mod 1.1%, GLA inh pH 4.5 -6.6, HPGD inh -12.0% and 12-hLO inh -4.1%.
For Clc1ccccc1CNCC1CCC(CNCc2ccccc2Cl)CC1 (centres undefined) the results were ALDH1A1 block -1.1%, GLA spleen mod -4.4%, GLA inh pH 4.5 -16.0, HPGD inh -6.0% and 12-hLO inh -8.4%.
`O=C(Nc1ccccc1Br)C1CC(=O)N(c2ccc3c4c(cccc24)CC3)C1` (centres undefined) gave PNC assembly inh 47.1, ALDH1A1 block 20µM*, GLA spleen mod -8.7%, GLA inh pH 4.5 -15.3, HPGD inh -15.3% and 12-hLO inh 0.1%.
`Cc1ccc(F)c(NC=C2C(=O)OC(C)(C)OC2=O)c1` gave PNC assembly inh 24.4, ALDH1A1 block 10µM*, GLA spleen mod -5.0%, GLA inh pH 4.5 6.4, HPGD inh -27.4% and 12-hLO inh -3.6%.
Screening Cc1nc2cncnc2n(-c2ccccc2)c1=O returned ALDH1A1 block inconclusive, GLA spleen mod -15.8%, HPGD inh -18.9% and 12-hLO inh -1.0%.
`Cc1ccc(NC(=O)C(C)Sc2nnc(-c3cccnc3)n2-c2ccccc2)cc1` (centres undefined) gave PNC assembly inh inconclusive, ALDH1A1 block -10.3%, GLA spleen mod -10.6%, GLA inh pH 4.5 -2.6, HPGD inh 14.1µM* and 12-hLO inh -1.0%.
For COc1ccc(-c2[nH]nc3c2C(c2ccoc2)C(C#N)=C(N)O3)cc1 (centres undefined) the results were PNC assembly inh inconclusive, ALDH1A1 block -0.7%, GLA spleen mod 4.4%, GLA inh pH 4.5 -5.9, HPGD inh 12.6µM* and 12-hLO inh -1.2%.
Clc1ccc(-c2nc(-c3cc4cc(Cl)ccc4o3)cs2)cc1 was read as GLA spleen mod 8.0% and GLA inh pH 4.5 -2.7.
Screening O=[N+]([O-])C1=C(Nc2cccc3ccccc23)CS(=O)(=O)C1 returned PNC assembly inh -11.0, ALDH1A1 block inconclusive, GLA spleen mod -3.9%, GLA inh pH 4.5 -3.4, HPGD inh 20µM* and 12-hLO inh -7.3%.
Cc1ccc(C(=O)CSc2nnc(-c3ccco3)n2Cc2ccccc2)cc1 was read as PNC assembly inh -16.7, ALDH1A1 block 0.2%, GLA spleen mod 0.1%, GLA inh pH 4.5 3.0, HPGD inh -19.6% and 12-hLO inh -7.8%.
Cc1cccc(OCCc2c(C)[nH]c(=S)[nH]c2=O)c1 was read as ALDH1A1 block 17.8µM*, GLA spleen mod 8.5% and GLA inh pH 4.5 2.4.
Cc1cccc(OCCn2c(S(=O)(=O)O)nc3ccccc32)c1 was read as PNC assembly inh -3.4, ALDH1A1 block -28.1%, GLA spleen mod -5.4%, GLA inh pH 4.5 -10.5, HPGD inh -6.4% and 12-hLO inh -1.5%.
For Cc1noc(NC(=O)c2c(-c3c(Cl)cccc3Cl)noc2C)c1[N+](=O)[O-] the results were ALDH1A1 block 1.6%, GLA spleen mod 9.7% and GLA inh pH 4.5 -3.7.
For Cc1ccc(O)c(-c2cc(C(=O)Nc3cccnc3)[nH]n2)c1 the results were ALDH1A1 block 3.6%, GLA spleen mod 3.3% and GLA inh pH 4.5 -0.5.
For Fc1ccc(N=c2ssnc2Cl)c(F)c1 the results were ALDH1A1 block 2.51µM*, GLA spleen mod -3.0% and GLA inh pH 4.5 2.6.
Screening O=P1(O)Oc2c(-c3ccccc3)cc3ccccc3c2-c2c(c(-c3ccccc3)cc3ccccc23)O1 returned ALDH1A1 block -2.6%, GLA spleen mod -3.1%, GLA inh pH 4.5 -16.3 and HPGD inh -7.8%.
O=[N+]([O-])c1cccc(C(=S)N2CCN(c3ccc(F)cc3)CC2)c1 was read as ALDH1A1 block 22.4µM*, GLA spleen mod 6.6% and GLA inh pH 4.5 -1.6.
For CCCC[C@@H]1C[C@H]1C(NC(=O)c1ccco1)c1ccc(-c2ccccc2)cc1 (some centres undefined) the results were ALDH1A1 block -2.4%, GLA spleen mod 3.8%, GLA inh pH 4.5 -2.8, HPGD inh -7.2% and 12-hLO inh -1.5%.
Screening CCC(=O)Nc1ccc(SC#N)cc1C returned PNC assembly inh -7.7, ALDH1A1 block 2.51µM*, GLA spleen mod 6.2%, GLA inh pH 4.5 6.6, HPGD inh -16.2% and 12-hLO inh 2.3%.
O=C(Nc1cccc2ccccc12)c1ccc([N+](=O)[O-])s1 was read as PNC assembly inh 49.7, ALDH1A1 block -4.3%, GLA spleen mod -2.9%, GLA inh pH 4.5 2.8, HPGD inh -5.2% and 12-hLO inh -1.1%.
C=CCN1C(=O)CSc2ccc(C(=O)NCCC3=CCCCC3)cc21 was read as PNC assembly inh -6.7, ALDH1A1 block 12.6µM*, GLA spleen mod -7.1%, GLA inh pH 4.5 2.0, HPGD inh -14.0% and 12-hLO inh 4.4%.
For O=C(CSCc1ccccc1)Nc1ccc2c(c1)OCO2 the results were PNC assembly inh 279.9, ALDH1A1 block -6.0%, GLA spleen mod 5.9%, GLA inh pH 4.5 4.4, HPGD inh -17.7% and 12-hLO inh -7.7%.
O=C(CCCCCNC(=S)Nc1ccc(Cl)cc1)C[N+](=O)[O-] was read as ALDH1A1 block 10µM*, GLA spleen mod -10.1% and GLA inh pH 4.5 8.5.
Screening COc1cc2[nH]c(=S)n(CC3CCCO3)c(=O)c2cc1OC (centres undefined) returned PNC assembly inh 20.4, ALDH1A1 block 7.94µM*, GLA spleen mod 22.4%, GLA inh pH 4.5 7.1, HPGD inh -1.9% and 12-hLO inh -4.0%.
`C=CCc1c(C)nc(SCc2nc3ccccc3c(=O)[nH]2)[nH]c1=O` gave PNC assembly inh -22.7, ALDH1A1 block 14.1µM*, GLA spleen mod 10.8%, GLA inh pH 4.5 -7.7, HPGD inh 2.82µM* and 12-hLO inh 1.8%.
